# According to publication PMC5540273 (PLoS ONE, 2017):
# Key:
# Settings in all cases: concentration: 1 μM, replicates: in singlicate; n = 1
# DCAMKL2 = tested on: T1, DCAMKL2
# T1 construct: gene DCLK2
# DCAMKL3 = tested on: T2, DCAMKL3
# T2 construct: gene DCLK3
# DDR1 = tested on: DDR1
# DDR2 = tested on: DDR2
# DLK = tested on: T3, DLK
# T3 construct: gene MAP3K12
# DMPK2 = tested on: T4, DMPK2
# T4 construct: gene CDC42BPG
# DMPK = tested on: DMPK
# DRAK1 = tested on: T5, DRAK1
# T5 construct: gene STK17A
# DRAK2 = tested on: T6, DRAK2
# T6 construct: gene STK17B
# DYRK1A = tested on: DYRK1A
# 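Also: KINOMEscan kinase panel screen.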
SMILES,%Inh (DCAMKL2) [%],%Inh (DCAMKL3) [%],%Inh (DDR1) [%],%Inh (DDR2) [%],%Inh (DLK) [%],%Inh (DMPK2) [%],%Inh (DMPK) [%],%Inh (DRAK1) [%],%Inh (DRAK2) [%],%Inh (DYRK1A) [%]
COc1cccc(-c2nc(-c3ccccc3)[nH]c2-c2ccncc2)c1 [SB-610250],22,14,78,49,16,68,0,0,0,22
CC(C)NCC(Cc1ccccc1)NC(=O)c1cc(Br)c(-c2ccnc3[nH]ccc23)s1.Cl.Cl (centres unmarked) [GSK1383281],0,54,0,13,24,50,32,0,4,17
Cc1cc(-c2c(-c3ccc(F)cc3)ncn2CCCN2CCOCC2)nc(N)n1 [SB-222517],2,0,0,21,0,0,16,13,15,0
Cl.Cl.NCC(NC(=O)c1cc(-c2cccnc2)c(-c2ccnc3[nH]ccc23)s1)c1ccccc1 (centres unmarked) [GSK1323434],9,0,11,55,34,51,79,19,0,48
Cc1ccc(O)cc1Nc1ccnc2cc(-c3ccc(CN4CCCCC4)o3)ccc12 [GW557777],10,0,98.1,94.5,0,7,0,10,0,0
COc1ccc(C2=C(Nc3cccc(O)c3)C(=O)NC2=O)cc1 [SB-390766],0,1,1,17,19,0,0,3,0,70
COc1cc(Nc2ccnc3cc(-c4ccncc4)ccc23)cc(OC)c1OC.Cl [GW494610],0,0,57,81,47,46,0,0,0,12
Cc1cc(-c2ccnc(Nc3cccc(C#N)c3)n2)cc(C)c1O [GSK1440913],10,61,0,23,46,22,0,96.8,45,46
CS(=O)(=O)c1cccc(CNc2nc(Nc3ccc4c(c3)CCC(=O)N4)ncc2C(F)(F)F)c1,0,99.4,0,2,13,0,0,95.6,98.3,85
CCn1c(-c2nonc2N)nc2c(-c3ccccc3)ncc(OCCCN)c21.O=C(O)C(F)(F)F.O=C(O)C(F)(F)F [GSK260205],9,70,26,31,0,100,0,5,2,23
Cc1cccc(Nc2nc(N[C@H]3CCCC[C@H]3N)ncc2C(N)=O)c1.Cl [GSK986310],3,35,6,0,19,21,59,4,18,26
Cn1cc(-c2ccc3c(c2)CCN3C(=O)Cc2cc(F)cc(C(F)(F)F)c2)c2c(N)ncnc21 [GSK2635225],0,0,100,85,23,0,0,0,0,4
CN(C)CCOc1ccc(-c2cc(-c3ccc(Cl)c(O)c3)c(-c3ccncc3)[nH]2)cc1.Cl.Cl [SB-684387],0,10,56,38,14,41,29,20,0,0
CCOc1nccc(-c2c(-c3ccc(F)cc3)ncn2C2CCNCC2)n1 [SB-249175],24,10,0,7,0,75,15,0,0,1
O=C(Nc1n[nH]c2nc(-c3ccccc3O)ccc12)C1CC1 [SB-711880],0,0,1,0,32,0,0,3,0,9
O=C(Nc1n[nH]c2nc(-c3cccc(O)c3)ccc12)C1CC1 [SB-711805],0,49,0,20,0,0,0,24,12,76
CC(C)c1nc(-c2cccc(NS(=O)(=O)c3c(F)cccc3F)c2)c(-c2ccnc(Nc3ccc(N4CCOCC4)nc3)n2)s1.Cl [GSK1723980],13,10,94.9,42,74,11,0,0,0,39
